Activity calls are given as the source filed them. How the calls were made is not given here.
What follows are compounds tested against Pantothenate synthetase (Mycobacterium tuberculosis (strain ATCC 25618 / H37Rv)) (UniProt P9WIL5) (assay: Coupled enzyme confirmation of inhibitors against recombinant Mtb PanC (AID 375;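 further: 0% = full reaction with vehicle and 100% = no enzyme background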)). Conditions: coupled enzyme assay; at 10 µM, hits give high values.
Chain of Pantothenate synthetase (Mycobacterium tuberculosis (strain ATCC 25618 / H37Rv)) (P9WIL5 whole entry, looked up): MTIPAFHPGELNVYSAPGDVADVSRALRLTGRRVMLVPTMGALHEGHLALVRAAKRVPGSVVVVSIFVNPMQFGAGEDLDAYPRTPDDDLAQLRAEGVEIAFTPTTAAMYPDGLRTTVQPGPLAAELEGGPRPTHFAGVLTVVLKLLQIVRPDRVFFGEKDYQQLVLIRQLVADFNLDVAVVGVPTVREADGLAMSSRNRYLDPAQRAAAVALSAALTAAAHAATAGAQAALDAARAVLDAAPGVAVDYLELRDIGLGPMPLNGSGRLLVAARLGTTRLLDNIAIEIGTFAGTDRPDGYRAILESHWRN

**Q.** How did the inhibition turn out when `CN(CC(=O)Nc1ccc2c(c1)OCCO2)S(=O)(=O)c1ccc(Br)s1` was run?
**A.** 6% (inactive)

**Q.** How did the inhibition turn out when `CCCCOc1ccc(NC(=O)Cn2c(=O)ccc3c(C)cc(C)nc32)cc1` was run?
**A.** 3% (inactive)

**Q.** With `O=C(O)C1C2CCC(O2)C1C(=O)Nc1cccc(F)c1` (centres undefined) as the compound, how does the inhibition read?
**A.** 1% (inactive)

**Q.** For `Cc1ccc(S(=O)(=O)N2CCN(C(=O)N3CCOCC3)C2C)cc1` (centres undefined), which inhibition is on record?
**A.** 0% (inactive)

**Q.** For `Cc1cc(C(=O)NCc2cccnc2)no1`, which inhibition is on record?
**A.** 0% (inactive)

**Q.** For `COCCNC(=O)c1c(N)n(CCC2=CCCCC2)c2nc3ccccc3nc12`, which inhibition is on record?
**A.** 0% (inactive)

**Q.** How did the inhibition turn out when `CC1(C)CC(=O)C(C#N)=C(NCCCO)C1` was run?
**A.** 0% (inactive)

**Q.** `CCS(=O)(=O)N1CCCC(c2nc(-c3cccc(OC)c3)no2)C1` (centres undefined) was tested. Which inhibition did it give?
**A.** 0% (inactive)

**Q.** `CN(c1ccccc1)S(=O)(=O)c1cc(C(=O)N2CCN(c3ccccn3)CC2)ccc1Cl` was tested. Which inhibition did it give?
**A.** 0% (inactive)

**Q.** `CC1CCN(Cc2ccc(-c3nn[nH]n3)cc2)CC1` was tested. Which inhibition did it give?
**A.** 0% (inactive)

**Q.** `CCOc1ccccc1C1CC(c2ccc(Br)cc2)Nc2nc(N)nn21` (centres undefined) was tested. Which inhibition did it give?
**A.** 10% (inactive)

**Q.** For `CCCCc1c(O)nc(SCC(=O)c2ccccc2)[nH]c1=O`, which inhibition is on record?
**A.** 0% (inactive)

**Q.** Which inhibition does the source give for `N#CC1=C(N)SC(N)=C(C#N)C1CCc1ccccc1` here?
**A.** 8% (inactive)

**Q.** How did the inhibition turn out when `Cc1ccc(S(=O)(=O)N2CCN(S(=O)(=O)N(C)C)CC2)cc1` was run?
**A.** 0% (inactive)

**Q.** With `Cc1ccccc1CN1CCN(C(=O)c2cccc(F)c2)CC1` as the compound, how does the inhibition read?
**A.** 0% (inactive)

**Q.** With `Cc1ccc(-c2nc(-c3cccnc3)no2)c(C)c1` as the compound, how does the inhibition read?
**A.** 5% (inactive)

**Q.** Which inhibition does the source give for `CC(NC(=O)Nc1nccs1)(C(F)(F)F)C(F)(F)F` here?
**A.** 5% (inactive)

**Q.** For `Cc1csc(NC(=O)c2cccs2)n1`, which inhibition is on record?
**A.** 0% (inactive)

**Q.** `CCOC(=O)CSc1nnc(Cn2c(=O)sc3ccccc32)n1C` was tested. Which inhibition did it give?
**A.** 0% (inactive)

**Q.** How did the inhibition turn out when `CCC1CCCCN1S(=O)(=O)c1ccc(C(=O)Nc2nnc(-c3ccccc3Cl)o2)cc1` (centres undefined) was run?
**A.** 4% (inactive)

**Q.** With `COc1cccc(NC(=O)Nc2cccs2)c1` as the compound, how does the inhibition read?
**A.** 0% (inactive)

**Q.** With `Cc1cc(C)nc(NS(=O)(=O)c2ccc(N)cc2)n1` as the compound, how does the inhibition read?
**A.** 0% (inactive)

**Q.** With `COc1ccc(OC)c(NC(=O)C2C3CC4OC(=O)C2C4C3)c1` (centres undefined) as the compound, how does the inhibition read?
**A.** 0% (inactive)

**Q.** For `COc1cccc(C(=O)Nc2cc(C)c3c(=O)oc4ccccc4c3n2)c1`, which inhibition is on record?
**A.** 0% (inactive)

**Q.** How did the inhibition turn out when `Cc1cccc(-c2cc3nc4c(c(N5CCC6(CC5)OCCO6)n3n2)CCCC4)c1` was run?
**A.** 4% (inactive)

**Q.** Which inhibition does the source give for `CC(=O)NCCC(=O)Nc1ccc(C)c(F)c1` here?
**A.** 6% (inactive)

**Q.** For `COc1cccc2cc(C(=O)N3CCN(c4ccc(C)cc4C)CC3)c(=O)oc12`, which inhibition is on record?
**A.** 0% (inactive)

**Q.** Which inhibition does the source give for `O=C(NCc1cccs1)c1cc2c(s1)CS(=O)(=O)C2` here?
**A.** 1% (inactive)

**Q.** For `Cc1c(C#N)c2ccccc2n1CC(=O)N1CCc2ccccc2C1`, which inhibition is on record?
**A.** 0% (inactive)

**Q.** For `CCC(NS(=O)(=O)c1ccc(C)cc1)C(=O)N1CCC2(O)CCCCC2C1` (centres undefined), which inhibition is on record?
**A.** 6% (inactive)

**Q.** How did the inhibition turn out when `Cn1c(=O)cc(OCC(=O)NCCCN2CCN(c3cccc(Cl)c3)CC2)c2ccccc21` was run?
**A.** 0% (inactive)

**Q.** For `CC1(C)OC(=O)C(=CNc2ccccc2F)C(=O)O1`, which inhibition is on record?
**A.** 0% (inactive)

**Q.** With `CN(C)c1ccc(C2C3=C(CCCC3=O)OC3=C2C(=O)CCC3)cc1` as the compound, how does the inhibition read?
**A.** 0% (inactive)

**Q.** With `CCOC(=O)N1CCC(NC(=O)CN2C(=O)CCSc3ccccc32)CC1` as the compound, how does the inhibition read?
**A.** 0% (inactive)

**Q.** For `COc1ccc(N2CCN(Cc3cc(=O)oc4cc(C)c(Cl)c(C)c34)CC2)cc1`, which inhibition is on record?
**A.** 6% (inactive)

**Q.** How did the inhibition turn out when `Cc1c(C)n(C)c2ccc(C(=O)NCc3cccs3)cc12` was run?
**A.** 0% (inactive)

**Q.** `COc1cccc(NC(=O)N[C@@H](Cc2ccccc2)C(=O)O)c1` was tested. Which inhibition did it give?
**A.** 0% (inactive)

**Q.** `COc1ccc(-c2nnc(SC(C)C(=O)Nc3nccs3)n2-c2ccccc2)cc1OC` (centres undefined) was tested. Which inhibition did it give?
**A.** 0% (inactive)

**Q.** Which inhibition does the source give for `CC(=O)c1c(C)[nH]c(C(=O)Nc2ccc3c(c2)OCCO3)c1C` here?
**A.** 3% (inactive)

From PubChem BioAssay
